Bioassay records from PubChem BioAssay.
Only some compounds are listed: those with a hit (about 1.9% of all), similar ones and a draw of the others.
IL-2 act – IL-2 activation; AID 652025; IL-2 activation reporter assay, cell-based qHTS; stimulated with anti-CD3/CD4/CD28 beads; in transgenic mouse T cells; actives 0.065% (n = 360,000); activation, % (series mostly up to about 46 µM); in the data active means activation above about 50%; inconclusive means mostly about 30% to 49%; further: 0% is about no effect
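Screening format: compound pinned onto unstimulated transgenic mouse T cells, 60 min incubation, then anti-CD3/anti-CD4/anti-CD28 bead stimulation for 18 hours at 37 degrees C, followed by EGFP and DsRed detection.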
Giardia kill – Giardia lamblia killing | actives 0.15% (n = 340,000) | Giardia lamblia trophozoite viability | activity change, % at 7.66 µM, hits read low; in the data active means activity change below about -80%; inconclusive means between about -30% and that limit;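 further: parasites exposed to compound for two days anaerobically before the ATP read; on the % scale 0 is the no-effect control and ±100 the full control effect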
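Trophozoite viability was measured as ATP-dependent luminescence, read 15-30 min after reagent addition. Before that, parasites at 100 cells/well were exposed to compounds for 48 h, anaerobically, at 37 deg C.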
BRCA1 expr act – activators of BRCA1 expression. MCF7-BRCA1-FFLuc reporter, luminescence, 48 h; response scale: scaled: vehicle 0%, 10 µM genistein 100%. Potency, µM (doses to about 46.1 µM), without a hit: top-dose activation, hits mostly activators. actives 1.1% (n = 380,000); further: potency means the concentration at half of the fitted maximal effect; nearly all actives have a fitted effect of over 80% in size
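Compounds are tested at multiple concentrations on MCF7 BRCA1-luciferase reporter cells seeded at 2000 per well; after 48 h, a single luminescence end-point is taken and curves fitted to the normalized data.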
RXFP1 agonist – agonists of human relaxin receptor RXFP1; actives 0.3% (n = 370,000); Q9HBX9; HEK293T-RXFP1 cAMP TR-FRET, 30 min; response scale: percent of porcine relaxin response, buffer zero; Potency, µM (series often up to 57.5 µM), inactives show top-dose activation, usual class: activators; further: potency means the concentration at half of the fitted maximal effect; on the % scale 0 is the no-effect control and ±100 the full control effect; nearly all actives have a fitted effect of over 60% in size
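HEK293 cells stably expressing RXFP1, treated 30 min at 37C with compounds plus PDE4 inhibitor Ro 20174; cAMP measured by HTRF TR-FRET. Normalized to buffer and 29 nM porcine relaxin; EC50 by Hill fit.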
NPSR antagonist – blocks cAMP signaling of the human neuropeptide S receptor; Q6W5P4; CHO-NPSR cells, cAMP TR-FRET, antagonist mode; Potency, µM (titrated, usually from 38.3 µM), for the others: at the top dose activity change, negative = inhibition, usual class: inhibitors; actives 1% (n = 220,000); further: potency means the concentration at half of the fitted maximal effect; on the % scale 0 is the no-effect control and ±100 the full control effect; nearly all actives have a fitted effect of over 50% in size
Target sequence (Q6W5P4 whole entry, looked up): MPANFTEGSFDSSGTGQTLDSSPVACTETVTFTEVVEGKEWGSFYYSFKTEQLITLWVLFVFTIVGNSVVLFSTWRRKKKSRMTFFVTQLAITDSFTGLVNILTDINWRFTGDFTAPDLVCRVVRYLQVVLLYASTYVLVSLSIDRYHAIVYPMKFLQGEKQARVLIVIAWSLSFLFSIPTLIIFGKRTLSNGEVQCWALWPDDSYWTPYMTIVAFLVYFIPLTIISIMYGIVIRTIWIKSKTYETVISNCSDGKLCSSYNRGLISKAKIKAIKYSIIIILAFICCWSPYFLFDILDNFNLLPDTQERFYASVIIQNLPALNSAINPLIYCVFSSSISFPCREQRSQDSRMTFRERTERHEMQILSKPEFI
RXFP1 antagonist – antagonists of human relaxin receptor RXFP1; activity change, negative = inhibition, % at 57.5 µM; actives 0.59% (n = 350,000); AID 1259400; HEK293-RXFP1, relaxin-stimulated cAMP HTRF, 30 min; hits give low values;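 active means activity change of -60% or lower, but not beyond a set lower limit; inconclusive means change between -60% and -40%, or beyond the set limit; inactive means change above -40%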; further: on the % scale 0 is the no-effect control and ±100 the full control effect
Starred values were filed as active, the others as inactive; [ ] = another dose, or the depositor's remark. Unless noted, the call rests on the fitted dose curve; in most records, active means well fitted curve in the direction sought with a large enough effect; inconclusive means small, poorly fitted or top-dose-only effect, or another doubt; inactive means no such curve, though single readings can be large; an effect the other way counts as inactive or inconclusive.

What do the screens show for `CCC(Oc1ccccc1)C(=O)Nc1ncc([N+](=O)[O-])s1` (configuration not stated)?
IL-2 act: -1.5; Giardia kill: -87.6*; BRCA1 expr act: -4.9%; RXFP1 agonist: 1.7%; NPSR antagonist: 23.5%; RXFP1 antagonist: -12.8

How did c1ccc(-c2ccccc2-c2nc(-c3ccncc3)no2)cc1 do in these assays?
IL-2 act: 0.9; Giardia kill: -3.7; BRCA1 expr act: 10.2%; RXFP1 agonist: 3.0%; NPSR antagonist: -25.9%[46.1 µM]; RXFP1 antagonist: 0.7

Results for Cc1ccc(OCc2ccc(C(=O)NN)o2)c([N+](=O)[O-])c1 ?
IL-2 act: 0.7; Giardia kill: 2.7; BRCA1 expr act: 4.9%; RXFP1 agonist: 0.3%; NPSR antagonist: 56.6%; RXFP1 antagonist: -3.1

How did CCN(CC)S(=O)(=O)c1ccc2c(c1)N(CC(=O)NCc1ccccn1)C(=O)CO2 do in these assays?
IL-2 act: -3.0; Giardia kill: -7.0; BRCA1 expr act: 3.1%; RXFP1 agonist: 25.1µM*; NPSR antagonist: 2.8%; RXFP1 antagonist: 43.0

What do the screens show for `CC(=O)[C@@]1(O)CC[C@H]2[C@@H]3CCC4=CC(=O)CC[C@]4(C)[C@H]3CC[C@@]21C`?
IL-2 act: -0.2; Giardia kill: -7.9; BRCA1 expr act: 1.5%; RXFP1 agonist: -0.3%; NPSR antagonist: -16.1%; RXFP1 antagonist: 1.8

What do the screens show for `COc1ccc2nc(C)cc(N/N=C/c3cccc(OC)c3O)c2c1`?
IL-2 act: -3.5; Giardia kill: -83.0*; BRCA1 expr act: -46.6%; RXFP1 agonist: 0.5%; RXFP1 antagonist: -26.0

How did Cc1[nH]c2ccccc2c1C(=O)C(=O)Nc1ccc2c(c1)OCCO2 do in these assays?
IL-2 act: -2.5; Giardia kill: -16.0; BRCA1 expr act: 10µM*; RXFP1 agonist: 0.6%; RXFP1 antagonist: -15.2

What do the screens show for `Cc1ccc(C(C)C)c(OCC(O)CN2CCc3ccccc3C2)c1` (configuration not stated)?
IL-2 act: -3.0; Giardia kill: 8.1; BRCA1 expr act: -53.0%; RXFP1 agonist: 1.2%; RXFP1 antagonist: -80.5*

What do the screens show for `O=C(Nc1ccccc1)N1CC=C(c2ccccc2)CC1`?
RXFP1 agonist: 0.7%; NPSR antagonist: -16.7%[46.1 µM]

How did CCC(=O)c1ccc(OC(=O)Cc2ccc(OC)cc2)cc1 do in these assays?
IL-2 act: 1.8; Giardia kill: 2.1; BRCA1 expr act: -4.4%; RXFP1 agonist: -0.8%; RXFP1 antagonist: -113.2*

How did NC1=NC(=O)/C(=C/c2ccccc2OCC(=O)Nc2ccc(F)cc2)S1 do in these assays?
IL-2 act: -0.3; Giardia kill: 9.7; BRCA1 expr act: -8.3%; RXFP1 antagonist: 1.8

Results for CC(C)OC(=O)c1c2nc3ccccc3nc2n2c1[nH]c(=O)c1ccccc12 ?
RXFP1 agonist: 6.2%; NPSR antagonist: 10µM*

What do the screens show for `COc1ccccc1OCC(=O)Nc1nc2c(s1)CCCC2`?
IL-2 act: 0.9; Giardia kill: -12.9; BRCA1 expr act: 79.0%; RXFP1 agonist: -0.3%; RXFP1 antagonist: -33.6

Results for O=C(NCCc1ccccc1)c1cccc(NC(=O)C2CCCC2)c1 ?
IL-2 act: -0.2; Giardia kill: -15.7; BRCA1 expr act: 10µM*

Results for O=C(CCN1CCN(c2ccccc2)CC1)Nc1ccc(OCc2ccccc2)cc1 ?
IL-2 act: -0.3; Giardia kill: -16.7; BRCA1 expr act: 28.1%; RXFP1 agonist: -0.8%; NPSR antagonist: -7.1%[46.1 µM]; RXFP1 antagonist: 0.6

How did Cc1cccc(CC(=O)NCC2CCCCC2)c1 do in these assays?
IL-2 act: 2.0; Giardia kill: inconclusive; BRCA1 expr act: 10µM*; RXFP1 agonist: 2.4%; RXFP1 antagonist: 0.1

What do the screens show for `Cc1cc(C)cc(NC(=O)CSc2nnc(-c3ccccc3C)o2)c1`?
IL-2 act: -1.4; Giardia kill: 0.7; BRCA1 expr act: inconclusive; RXFP1 agonist: 0.1%; NPSR antagonist: inconclusive; RXFP1 antagonist: -10.3

What do the screens show for `COc1ccc(CCNC(=O)c2cc3c(s2)-c2c(C)cccc2OC3)c(OC)c1`?
RXFP1 agonist: 9.3%; RXFP1 antagonist: 0.4

How did COC(=O)c1cc2c([nH]c1=O)CC(c1ccccc1)CC2=O (configuration not stated) do in these assays?
BRCA1 expr act: -4.2%

What do the screens show for `COc1ccc(C2C=C3CNS(=O)(=O)C3CC2OC(=O)c2cccc(C)c2)cc1` (configuration not stated)?
Giardia kill: -8.4

What do the screens show for `CCOc1cccc(C(=O)N(Cc2ccc(C(C)C)cc2)C2CCS(=O)(=O)C2)c1` (configuration not stated)?
RXFP1 agonist: 0.2%; RXFP1 antagonist: -25.0

What do the screens show for `CC(=O)c1c(C)n(-c2cccc(Cl)c2)c2ccc(OC(=O)c3ccccc3)cc12`?
RXFP1 agonist: -1.5%; RXFP1 antagonist: -10.9

What do the screens show for `O=C(NC(NC(=S)Nc1ccc(Cl)cc1Cl)C(Cl)(Cl)Cl)c1cccc([N+](=O)[O-])c1` (configuration not stated)?
IL-2 act: -2.6; Giardia kill: 22.8; BRCA1 expr act: -85.3%; RXFP1 agonist: 6.1%; NPSR antagonist: 10µM*; RXFP1 antagonist: -21.6

How did CC(=O)c1sc(NC(=O)c2ccccc2C)nc1C do in these assays?
IL-2 act: 0.4; Giardia kill: 6.9; BRCA1 expr act: 12.6µM*; RXFP1 agonist: 11.6%; NPSR antagonist: -25.3%; RXFP1 antagonist: -6.6

How did Cc1ccc(S(=O)(=O)c2nc(-c3cccs3)oc2SC(C)C)cc1 do in these assays?
RXFP1 agonist: -4.9%; RXFP1 antagonist: -17.7

What do the screens show for `COc1ccc(C(C)=O)cc1CN1C(=O)NC2(CCCCCCC2)C1=O`?
IL-2 act: -0.7; Giardia kill: -4.8; BRCA1 expr act: 0.9%; RXFP1 agonist: -0.2%; NPSR antagonist: -8.5%; RXFP1 antagonist: -13.9

How did COC(=O)c1cc(S(N)(=O)=O)ccc1OC do in these assays?
RXFP1 antagonist: -12.4

How did N#Cc1c(-c2ccccc2)nc(SCC(=O)Nc2nnc(C(F)(F)F)s2)[nH]c1=O do in these assays?
IL-2 act: -0.2; Giardia kill: -21.2; BRCA1 expr act: 2.2%; RXFP1 agonist: 17.8µM*; NPSR antagonist: -44.2%; RXFP1 antagonist: 22.0

How did CNC(=O)[C@H]1O[C@@H](n2cnc3c(NCc4ccc(N)cc4)ncnc32)[C@H](O)[C@H]1O do in these assays?
NPSR antagonist: 0.9%[46.1 µM]

Results for Cc1cc(C(=O)COc2cccc([N+](=O)[O-])c2)c(C)n1C1CC1 ?
IL-2 act: -0.3; Giardia kill: 3.4; BRCA1 expr act: 7.08µM*; RXFP1 agonist: -0.7%; RXFP1 antagonist: 11.7
